Sampled rows, rich in hits. Any-hit rate of the full collection: about 1.3%.
GRK2 inh: compounds blocking aptamer binding on GRK2 – biochemical, human GRK2, bead flow cytometry, HTS, primary screen. Beta-adrenergic receptor kinase 1 (Homo sapiens), P25098. inhibition of aptamer binding, % at 10 µM. FAM-aptamer displacement from GRK2. 0.59% of 330,000 active. AID 488847, 2010;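 active = inhibition of aptamer binding above 40%, roughly 3 SD of noise, on plates passing a quality check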;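 also: median bead fluorescence of bound FAM aptamer so fluorescent compounds give negative values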
B2AR ag: beta2AR agonists driving receptor internalization, primary screen, cell-based, FAP fluorogen, flow cytometry. Beta-2 adrenergic receptor (Homo sapiens), P07550. response, % (test concentration not listed). 0.43% of 340,000 active. Am2.2-beta2AR cells;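 active = response above a set limit, near 3 SD of response in nonfluorescent compounds, cut at about 42% in these data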
Target sequence (P07550 whole entry, looked up): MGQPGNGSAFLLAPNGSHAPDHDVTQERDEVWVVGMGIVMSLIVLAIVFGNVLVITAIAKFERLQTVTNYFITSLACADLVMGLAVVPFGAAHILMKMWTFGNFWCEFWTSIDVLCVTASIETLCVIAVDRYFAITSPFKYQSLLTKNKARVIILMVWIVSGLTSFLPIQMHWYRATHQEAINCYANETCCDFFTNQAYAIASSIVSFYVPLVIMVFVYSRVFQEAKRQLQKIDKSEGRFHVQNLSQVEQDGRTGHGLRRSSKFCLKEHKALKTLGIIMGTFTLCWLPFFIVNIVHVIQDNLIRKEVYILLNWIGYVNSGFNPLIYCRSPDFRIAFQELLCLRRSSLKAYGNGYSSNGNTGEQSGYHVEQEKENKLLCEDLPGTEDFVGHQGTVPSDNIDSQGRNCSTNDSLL
A1 inh: caspase 3/7 activation in MEF A1-2A-BIM cells, primary screen, A1 inhibitor project, cell-based, luminescence, HTS; AID 2462, 2010; caspase activation, % (test concentration not listed); Caspase-Glo 3/7 luminescence, 3 h; percent of clofoctol response, vehicle zero; 0.066% of 330,000 active;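 active = over half of replicate activation scores above 10%, or exactly half above 10 with the replicate mean above 10; inconclusive = replicate mean below 10 yet half the replicates above 10; inactive = over half of replicates below 10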
NTR1 ag: agonists of human NTR1, primary screen, imaging, U2OS cells, beta-arrestin-GFP, high content; NTR1-U2OS beta-arrestin-GFP spot imaging, agonist mode; activation, % at 20 µM; 0.17% of 330,000 active;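 active = activation at or above 40% of the spot to cytoplasm intensity ratio, with at least 20 cells analyzed; inconclusive = wells under 20 cells, flagged as cytotoxic or low count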;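 also: 0% = DMSO without peptide and 100% = 100 nM NTR1 peptide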
VLA-4 inh: inhibition in human VLA-4 binding assay, primary screen, VLA-4 allosteric modulator project, MLPCN library, flow cytometry, VLA-4 expressing cells | Integrin alpha-4 (Homo sapiens), P13612 | ligand binding flow cytometry | inhibition, % (about 7 µM as worked out from the volumes in the protocol) | 0.2% of 330,000 active; in the data active = inhibition above about 50%
Beta2AR ag CP1: beta2AR agonists via receptor internalization, confirmation, cell-based, FAP fluorogen, flow cytometry, single point, cherry pick 1 | Am2.2-beta2AR cells, FAP surface receptor; stronger effect = lower value | AID 540358, 2011 | shares compounds with B2AR ag | 25% of 1,100 active | percent response (surface receptor), % at 10 µM;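 active = surface receptor percent response at or below 58%, roughly 3 SD from nonfluorescent compounds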
B2AR FAP counter: counter-screen for beta-2AR agonists: fluorescence in Am2.2 cells; shares compounds with B2AR ag; FAP fluorogen flow cytometry, fluorescence counterscreen; stronger effect = lower value; calls only at 10 µM; 1,100 tested, under 10 active; AID 588765;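 active = percent response below a set limit in fluorescence channel 1 and below 50% in channel 8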
Numbers without * were called inactive; i = inactive; ? = inconclusive; / = no result shown.

SMILES	GRK2 inh	B2AR ag	A1 inh	NTR1 ag	VLA-4 inh	Beta2AR ag CP1	B2AR FAP counter
CCc1ccc(C(=O)Nc2ccc(S(=O)(=O)Nc3nc(C)cc(C)n3)cc2)o1	1	54*	-1	1	12	105	i
CCN(C(=O)COC(=O)C1CC1C)c1c(N)n(Cc2ccccc2)c(=O)[nH]c1=O (stereo unspecified)	/	-4	/	0	/	/	/
O=C(Nc1cccc(O)c1)c1cc(-c2cccs2)on1	1	1	-7	-1	2	/	/
COc1ccc(-n2nc3c(N4CCC(C(=O)NCc5cccc(C)c5)CC4)nnc(C)c3c2C)cc1	0	92*	-1	19	17	27*	i
COc1ccc(C2=NN(C(=O)c3cccs3)C(c3ccc(OC)cc3)C2)cc1 (stereo unspecified)	0	44*	0	3	0	43*	i
Cc1ccsc1C(=O)N1CCC(CO)(Cc2ccccc2)CC1	2	3	2	0	7	/	/
O=C(NNc1c2ccccc2nc2ccccc12)c1ccc(O)cc1O	0	19	0	9	9	/	/
Cc1ccc(CNS(=O)(=O)c2c(C)[nH]c(=O)[nH]c2=O)cc1	0	-4	-1	-1	4	/	/
Cc1cccc(OCc2nnc(-c3ccc(F)cc3)o2)c1	2	7	-1	0	12	97	i
O=C(OCC(=O)N1CCCCCC1)c1ccc[nH]c1=O	3	6	-1	-1	3	/	/
CC(=O)Nc1ccc(S(=O)(=O)N2CCCC3CCCCC32)cc1 (stereo unspecified)	2	-2	4	-2	35	/	/
COc1ccc(C(=O)NC(C)CCc2ccccc2)c(O)c1 (stereo unspecified)	0	-6	0	-1	0	/	/
O=C1C2CC=CCC2C(=O)N1CNc1ccccc1 (stereo unspecified)	1	0	1	2	8	/	/
O=C(COc1ccc(Cl)cc1Cl)N(C1CCCCC1)C1CCS(=O)(=O)C1 (stereo unspecified)	0	-13	0	0	-5	/	/
CCOc1ccc(Br)cc1S(=O)(=O)NCCN1CCCC1	0	0	0	0	-6	/	/
CC(=O)c1ccc(OCc2cc(C(=O)N(C)Cc3nc4c(C)cccc4[nH]3)no2)cc1	0	-4	0	1	14	/	/
CCc1nn(CC(=O)N2CCCCCC2)c(=O)c2cc3ccccc3n12	0	-12	-1	1	7	/	/
Cc1ccccc1OCc1nc(-c2ccc(NC(=O)c3ccco3)cc2)no1	3	3	-2	6	15	128	i
Cn1nnnc1Sc1ncnc2scc(-c3cc4ccccc4o3)c12	0	53*	0	33	0	57*	i
CC1C/C(=C/c2ccccn2)C(=O)/C(=C/c2ccccn2)C1 (stereo unspecified)	0	17	0	9	10	/	/
OC[C@H]1O[C@@](CO)(O[C@H]2O[C@H](CO)[C@@H](O)[C@H](O)[C@H]2O)[C@@H](O[C@H]2O[C@H](CO)[C@@H](O)[C@H](O)[C@H]2O)[C@@H]1O	/	-2	/	/	/	/	/
O=C(N/N=C\c1ccc(CNS(=O)(=O)c2ccccc2)o1)C(=O)Nc1ccc(F)cc1	0	-14	-1	1	10	/	/
COc1ccccc1N1C(=O)[C@@H]2C(C(=O)CN3C(=O)c4ccccc4C3=O)=NN[C@@H]2C1=O	0	-4	0	3	0	/	/
O=C(Nc1ccc(C(=O)N2CCCC2)cc1)C1CCC1	/	3	/	/	/	/	/
CCOC(=O)Nc1nnc(CCc2ccccc2)s1	0	0	1	0	4	/	/
SMILES	GRK2 inh	B2AR ag	A1 inh	NTR1 ag	VLA-4 inh	Beta2AR ag CP1	B2AR FAP counter
Nc1c(Cl)cnn(-c2ccccc2)c1=O	0	-5	0	-1	13	112	i
CC(C)C(=O)Nc1ccc2c(c1)C(=O)N(CCC(=O)O)C2=O	0	43*	1	-1	14	105	i
CC(=O)Nc1ccc(S(=O)(=O)N(Cc2cccnc2)Cc2cc3ccccc3[nH]c2=O)cc1	1	74*	0	2	-6	29*	i
O=C(NCC(c1cccs1)N1CCOCC1)c1ccccc1NS(=O)(=O)c1ccc(Cl)c([N+](=O)[O-])c1 (stereo unspecified)	5	63*	0	10	8	94	i
C=CCn1c(CCNC(=O)c2cccs2)nnc1SCC(=O)c1ccc(Cl)cc1	0	90*	/	0	-1	31*	i
CCc1ccc(C(=O)N2CCN(c3ccc(NC(=O)c4ccco4)cc3)CC2)cc1	0	-12	0	-1	0	122	i
COc1ccc(/C=N/n2cnc3c([nH]c4ccc(F)cc43)c2=O)cc1CSc1ccccn1	0	58*	-1	0	3	79	i
Nc1ncnc2c1ncn2C1O[C@H](CO)[C@@H](O)[C@@H]1O (stereo partly specified)	0	2	-1	1	19	/	/
CCOC(=O)C1CCCN(CCC(=O)Nc2ccccc2)C1 (stereo unspecified)	0	-3	0	0	10	/	/
N#C/C(=N\Nc1ccc(S(=O)(=O)N2CCc3ccccc32)cc1)C(N)=S	1	18	1	2	5	/	/
Cc1ccccc1NC(=S)NNc1ncc(C(F)(F)F)cc1Cl	0	-1	-1	0	-9	/	/
CC(C)c1ccc(O)c(C(=O)c2cnn(-c3ccccc3)c2)c1	/	1	0	4	-4	/	/
Cc1ccc(Cn2c(=N)n(CC(=O)c3ccccc3)c3ccccc32)cc1	0	58*	-1	1	12	86	i
Cc1cccc2sc(NC(=O)CN(C)S(=O)(=O)c3ccc(Br)s3)nc12	2	51*	1	10	14	109	i
CC(=O)Nc1ccc(S(=O)(=O)N(Cc2ccco2)Cc2cc3ccccc3[nH]c2=O)cc1	10	106*	1	0	-6	23*	i
COc1cc2ncc(S(=O)(=O)c3ccccc3)c(N3CCCC(C)C3)c2cc1OC (stereo unspecified)	0	69*	2	8	-27	9.0*	i

Source: PubChem BioAssay (several laboratories)
